Drawing on PubChem BioAssay (EPA / NIEHS), this text covers outcome and AC50 for 14 compounds.

More than one record can exist for a structure, and the calls need not agree. Active and inactive are the calls of the source. How the source made its calls: active means hit-call score of the fitted dose curve at least 0.9, where 1 is the maximum; inactive means score below 0.9.

Read-out in test [1]: TIMP metallopeptidase inhibitor 2 (TIMP2), TIMP2 (gene 7077)
Nature of the test: BSK_KF3CT_TIMP2: BioMAP Diversity Plus: KF3CT Assay for TIMP metallopeptidase inhibitor 2 (TIMP2) Biomarker Activity (AID 2283071). To be noted: primary human keratinocytes with fibroblasts; actives raise or lower the signal. The method, boiled down: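 Chemicals were dosed onto human skin primary co-cultures of keratinocytes and foreskin fibroblasts, and TIMP-2 was measured by ELISA after 24 hours. Activity in either direction was fitted relative to DMSO.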

Read-out in test [2]: Transforming growth factor beta 1 (TGFb1), TGFB1 (gene 7040)
The test is described as follows: BSK_KF3CT_TGFb1: BioMAP Diversity Plus: KF3CT Assay for Transforming growth factor beta 1 (TGFb1) Biomarker Activity (AID 2283072). To be noted: primary human keratinocytes with fibroblasts; actives raise or lower the signal. The method, boiled down: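 KF3CT co-culture (keratinocytes + fibroblasts), 24 h exposure → TGF-b1 ELISA → bidirectional fit, DMSO = baseline. Parallel SRB total-protein staining (0.1% SRB, 10% TCA fixation, 560 nm) for cytotoxicity.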

Read-out in test [3]: C-C motif chemokine 2 (Homo sapiens) (UniProt P13500)
The test is described as follows: BSK_KF3CT_MCP1: BioMAP Diversity Plus: KF3CT Assay for Monocyte Chemoattractant Protein 1 (MCP1/CCL2) Biomarker Activity (AID 2283073). To be noted: primary human keratinocytes with fibroblasts; actives raise or lower the signal. In short, it runs like this:
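ELISA readout of MCP-1 after 24 h chemical dosing of a human skin primary co-culture of keratinocytes and foreskin fibroblasts. Activity was fitted in both directions against DMSO.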

Read-out in test [4]: Matrix Metallopeptidase 9 (MMP9), MMP9 (gene 4318)
The test is described as follows: BSK_KF3CT_MMP9: BioMAP Diversity Plus: KF3CT Assay for Matrix Metallopeptidase 9 (MMP9) Biomarker Activity (AID 2283074).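 On AC50: MMP9 protein level quantified by ELISA in the co-culture.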 To be noted: primary human keratinocytes with fibroblasts; actives raise or lower the signal. The method, boiled down:
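ELISA read-out of MMP-9 at 24 h post-dosing in a co-culture of human skin keratinocytes and foreskin fibroblasts. Gain or loss of signal was fitted in both directions against DMSO.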

Read-out in test [5]: urokinase plasminogen activator (uPA), PLAU (gene 5328)
The test is described as follows: BSK_KF3CT_uPA: BioMAP Diversity Plus: KF3CT Assay for urokinase plasminogen activator (uPA) Biomarker Activity (AID 2283075). The conditions noted are these: primary human keratinocytes with fibroblasts; actives raise or lower the signal. In short, it runs like this: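 Skin co-culture (keratinocytes + foreskin fibroblasts), human primary; 24 h post-dose; uPA by ELISA; gain/loss fit vs DMSO baseline.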

Read-out in test [6]: CD40, CD40 (gene 958)
Nature of the test: BSK_LPS_CD40: BioMAP Diversity Plus: LPS Assay for CD40 Biomarker Activity (AID 2283076). To be noted: primary human HUVEC with PBMC; actives raise or lower the signal. The method, boiled down: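 Cells were dosed, incubated 24 h, then assayed for CD40 by ELISA. Gain or loss of signal was analysed relative to DMSO controls. The culture paired human umbilical vein endothelium with peripheral blood mononuclear cells.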

Read-out in test [7]: E-selectin (Homo sapiens) (UniProt P16581)
The test is described as follows: BSK_LPS_Eselectin: BioMAP Diversity Plus: LPS Assay for Eselectin Biomarker Activity (AID 2283077). The conditions noted are these: primary human HUVEC with PBMC; actives raise or lower the signal. The method, boiled down: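 Primary human vascular co-culture (endothelium plus PBMC) was dosed with chemical, then E-selectin quantified by ELISA at 24 h. Endpoint values derive from bidirectional curve fitting relative to DMSO.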

Read-out in test [8]: Interleukin-8 (IL8), CXCL8 (gene 3576)
Nature of the test: BSK_LPS_IL8: BioMAP Diversity Plus: LPS Assay for Interleukin-8 (IL8) Biomarker Activity (AID 2283078). The conditions noted are these: primary human HUVEC with PBMC; actives raise or lower the signal. In short, it runs like this: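 Readout is IL-8 by ELISA, taken 24 h after compounds were added to LPS-stimulated endothelial/PBMC co-cultures. Both increases and decreases relative to DMSO control were scored through bidirectional fitting.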

Test [9] can be described thus: BSK_LPS_SRB: Viability Assessment in the BioMAP Diversity Plus: LPS Assay (AID 2283079).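 Further: total protein by sulforhodamine B absorbance as a cytotoxicity measure; measured one day after compound addition.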 To be noted: primary human HUVEC with PBMC. In short, it runs like this: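 Readout is SRB absorbance at 560 nm (0.1% stain, TCA-fixed parallel cultures) as a total-protein cytotoxicity measure. Cells: primary human umbilical vein endothelium plus peripheral blood mononuclear cells, 24 h after chemical exposure; DMSO served as baseline.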

Read-out in test [10]: Interleukin-1 alpha (IL1a), IL1A (gene 3552)
The test is described as follows: BSK_LPS_IL1a: BioMAP Diversity Plus: LPS Assay for Interleukin-1 alpha (IL1a) Biomarker Activity (AID 2283080). To be noted: primary human HUVEC with PBMC; actives raise or lower the signal. The method, boiled down: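 ELISA read-out of IL-1 alpha from a human primary vascular co-culture (endothelium plus PBMC) under LPS, sampled 24 hours post-dosing. Activity was fitted in both directions relative to DMSO controls.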

Sequence of E-selectin (Homo sapiens) (P16581 whole entry, looked up): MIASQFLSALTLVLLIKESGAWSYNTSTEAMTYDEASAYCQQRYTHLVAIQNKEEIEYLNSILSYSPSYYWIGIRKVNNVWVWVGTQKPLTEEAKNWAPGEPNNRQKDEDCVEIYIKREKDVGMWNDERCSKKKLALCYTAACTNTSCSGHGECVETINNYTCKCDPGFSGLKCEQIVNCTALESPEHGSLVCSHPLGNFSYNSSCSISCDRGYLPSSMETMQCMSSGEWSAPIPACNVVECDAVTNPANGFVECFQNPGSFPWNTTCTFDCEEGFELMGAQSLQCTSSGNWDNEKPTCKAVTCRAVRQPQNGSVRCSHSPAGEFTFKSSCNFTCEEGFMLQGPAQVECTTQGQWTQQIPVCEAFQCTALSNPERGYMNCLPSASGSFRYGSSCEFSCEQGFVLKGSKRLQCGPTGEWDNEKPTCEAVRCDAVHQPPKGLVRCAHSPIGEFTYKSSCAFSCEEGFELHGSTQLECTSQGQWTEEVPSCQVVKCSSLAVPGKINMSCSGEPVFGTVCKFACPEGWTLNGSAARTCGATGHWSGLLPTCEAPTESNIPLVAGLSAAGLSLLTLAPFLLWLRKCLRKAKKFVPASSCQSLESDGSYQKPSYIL

For orientation: AC50 means the midpoint of the concentration-response curve, whichever way the signal moves. As for `Cc1[nH]nc2c1N=C(c1ccccc1Cl)c1cc([N+](=O)[O-])ccc1N2`, the outcome in test [1], in [2], in test [3] and in [5] was inactive. Also, the AC50 in test [4] is 4.48 µM (active); in test [6], 4.82 µM (active); in test [7], 6.04 µM (active); in [8] it was 7.23 µM (active); in [9], 2.08 µM (active); in test [10], 4.2 µM (active).
For the compound `CN(C)c1ccc(C(=C2C=CC(=[N+](C)C)C=C2)c2ccccc2)cc1`, the AC50 is 0.795 µM (active) in [1]; 0.194 µM (active) in [2]; 0.699 µM (active) in test [3]; 0.0207 µM (active) in test [4]; 0.465 µM (active) in [5]; 0.0133 µM (active) in [6]. The concentration at half-maximal activity (AC50) in [7] is 0.0082 µM (active); in test [9], 0.149 µM (active); in [10], 0.00944 µM (active). The outcome in test [8] was inactive.
As for `CCCCC=O`, the outcome in [1], in test [2], in [3], in test [4], in test [5] and in test [6] was inactive. Also, the outcome in [7], in test [8], in [9] and in test [10] was inactive.
For the compound `CCCCCCCCCCCCCCCCCC[N+](C)(C)Cc1ccccc1`, the AC50 is 3.25 µM (active) in test [1]; 6.52 µM (active) in [3]; 2.75 µM (active) in [4]; 2.95 µM (active) in test [5]; 2.74 µM (active) in [6]; 2.87 µM (active) in test [7]. Moreover, the AC50 in test [8] is 5.17 µM (active); in [9], 2.66 µM (active); in test [10] it was 2.71 µM (active). Further, the outcome in [2] was inactive.
With `Oc1cc2ccccc2cc1O`, the result in test [1], in test [2], in [3], in test [4], in test [5] and in [6] was inactive. Moreover, the outcome in [7], in test [8], in [9] and in test [10] was inactive.
Regarding `CN(Cc1cnc2nc(N)nc(N)c2n1)c1ccc(C(=O)N[C@@H](CCC(=O)O)C(=O)O)cc1`, the result in test [1], in [2], in test [3], in test [4], in [5] and in test [6] was inactive. For the same compound, the outcome in [7], in test [8], in [9] and in [10] was inactive. Besides, the AC50 in test [5] is 4.77 µM (active).
`Clc1ccc(Nc2nnc(Cc3ccncc3)c3ccccc23)cc1`: the results for the AC50 in test [1], in test [2] and in [4] were 3.02 µM (active), 1.99 µM (active) and 7.58 µM (active), respectively. For the same compound, the result in test [3], in test [5], in test [6], in [7], in test [8] and in [9] was inactive. Further, the result in test [10] was inactive.
As for `CC[N+](CC)(CC)Cc1ccccc1`, the result in [1], in test [2], in test [3], in [4], in test [5] and in test [6] was inactive. Further, the result in [7], in test [8], in [9] and in test [10] was inactive.
`Cc1ccc(N=Nc2c(O)ccc3ccccc23)c(C)c1`: the AC50 in test [1] is 4.11 µM (active). The result in [2], in test [3], in test [4], in test [5], in test [6] and in test [7] was inactive. Besides, the outcome in test [8], in [9] and in test [10] was inactive.
For the compound `O=C1OC2(c3ccccc31)c1cc(I)c(O)c(I)c1Oc1c2cc(I)c(O)c1I`, the AC50 was 2.44 µM (active) in test [1]; 3.45 µM (active) in [2]; 3.51 µM (active) in test [3]; 14.9 µM (active) in [4]; 9.05 µM (active) in test [5]; 8.71 µM (active) in [6]. Moreover, the AC50 in test [7] was 8.58 µM (active); in test [10], 9.13 µM (active). The result in test [8] and in test [9] was inactive.
For the compound `CCC(C)c1ccccc1O` (stereo unspecified), the result in test [1], in test [2], in test [3], in test [4], in [5] and in [6] was inactive. The result in test [7], in [8], in test [9] and in [10] was inactive.
As for `C=COC(=O)C(C)(C)CCCCCC`, the AC50 is 27.6 µM (active) in test [1]; 25.9 µM (active) in test [3]; 33 µM (active) in test [4]; 28 µM (active) in test [5]; 31.7 µM (active) in test [6]; 30.6 µM (active) in test [7]. The results for the AC50 in test [8], in test [9] and in test [10] were 33.1 µM (active), 34.6 µM (active) and 33.6 µM (active), respectively. Moreover, the result in [2] was inactive.
Regarding `OCC(CO)(CBr)CBr`, the outcome in [1], in test [2], in test [3], in test [4], in [5] and in [6] was inactive. Further, the outcome in test [7], in test [8], in [9] and in [10] was inactive.
`C=CC(=C)CC/C=C(\C)CCC=C(C)C`: the outcome in [1], in [2], in test [3], in [4], in test [5] and in test [6] was inactive. The result in test [7], in test [8], in [9] and in [10] was inactive.
